Results from PubChem BioAssay (NCI).
Compounds without any hit were thinned out: in the full panel of roughly 79,000, 15% have a hit. Calls of active or inactive are those of the source. Cut-off read from the data, not from the text of the source: active = growth inhibition above about 70%; inactive = the rest.

Assays:
[1] = NCI Yeast Anticancer Drug Screen. Data for the rad52 strain (AID 147);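 note: 0% = growth of vehicle-treated control cultures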; conditions: S. cerevisiae rad52 mutant growth inhibition, hits give high values
Summary of the method: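 Measured: yeast growth inhibition. System: strain with a defined DNA damage repair alteration. Reference: vehicle-treated control cultures.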

[2] = NCI Yeast Anticancer Drug Screen. Data for the wt1 strain (AID 149);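 note: 0% = growth of vehicle-treated wt1 cultures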; conditions: S. cerevisiae wt1 strain (SPY 50644) growth inhibition, hits give high values
Summary of the method: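 Each compound is tested on wt1 yeast and the loss of growth versus vehicle gives the inhibition value.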

[3] = NCI Yeast Anticancer Drug Screen. Data for the rad50EPP+ strain (AID 151);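 note: 0% = growth of vehicle-treated control cultures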; conditions: S. cerevisiae rad50 mutant strain, hits give high values
Summary of the method: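 One strain with a rad50 alteration (rad50EPP+) was compound-treated, its growth then compared to that of vehicle controls.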

[4] = NCI Yeast Anticancer Drug Screen. Data for the rad50 strain (AID 155);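 note: 0% = growth of vehicle-only cultures of the same strain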; conditions: S. cerevisiae rad50 strain growth inhibition, hits give high values
Summary of the method: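 Vehicle-treated cultures provide the reference for the growth inhibition reported for compound-exposed, repair-deficient yeast.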

[5] = NCI Yeast Anticancer Drug Screen. Data for the mec2-1 strain (AID 157); conditions: S. cerevisiae mec2-1 strain, hits give high values
Summary of the method: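 Test agents were screened against the mec2-1 yeast strain, with defined DNA repair or cell cycle alteration. Growth was scored as inhibition against vehicle-only controls.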

[6] = NCI Yeast Anticancer Drug Screen. Data for the rad14 strain (AID 159);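 note: 0% = growth of vehicle-treated control cultures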; conditions: S. cerevisiae rad14 strain growth inhibition, hits give high values
Summary of the method: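 Inhibition of growth is reported for a repair-deficient yeast mutant following compound treatment, calculated relative to cultures that received vehicle.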

[7] = NCI Yeast Anticancer Drug Screen. Data for the sgs1 mgt1 strain (AID 161);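 note: 0% = growth of cultures given vehicle only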; conditions: S. cerevisiae sgs1 mgt1 strain, hits give high values
Summary of the method: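 Genetically altered yeast, compound exposure, growth inhibition relative to vehicle.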

[8] = NCI Yeast Anticancer Drug Screen. Data for the CLN2oe strain (AID 163);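 note: 0% = growth of vehicle-only control cultures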; conditions: S. cerevisiae CLN2oe strain, hits give high values
Summary of the method: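 Here, growth inhibition in a cell-cycle-altered yeast strain after compound exposure was quantified against vehicle control growth.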

[9] = NCI Yeast Anticancer Drug Screen. Data for the cln2 rad14 strain (AID 165);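 note: 0% = growth equal to vehicle treated cultures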; conditions: S. cerevisiae cln2 rad14 strain, hits give high values
Summary of the method: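 Growth of compound-exposed yeast (cln2 rad14 genotype) measured and expressed as inhibition relative to vehicle.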

[10] = NCI Yeast Anticancer Drug Screen. Data for the bub3 strain (AID 167); conditions: S. cerevisiae bub3 mutant strain, hits give high values
Summary of the method: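 Mutant yeast screening strain plus compound; vehicle-treated cultures serve as the 0% inhibition reference.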

[11] = NCI Yeast Anticancer Drug Screen. Data for the wt2 strain (AID 169); conditions: S. cerevisiae wt2 strain growth inhibition, hits give high values
Summary of the method: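 Genetically defined yeast strains from a DNA-repair/cell-cycle panel were used. Compound-exposed yeast growth was measured, and the inhibition was calculated relative to vehicle treatment.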

[12] = NCI Yeast Anticancer Drug Screen. Data for the mlh1 strain (AID 171);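 note: 0% = growth of vehicle-treated control cultures of the same strain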; conditions: S. cerevisiae mlh1 strain growth inhibition, hits give high values
Summary of the method: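 Here the genetically defined yeast mutant is grown with each compound, and the extent to which its growth falls below that of vehicle-exposed cells is reported.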

[13] = NCI Yeast Anticancer Drug Screen. Data for the sgs1 strain (AID 173);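 note: 0% = growth of vehicle-only control cultures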; conditions: S. cerevisiae sgs1 mutant, hits give high values
Summary of the method: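 Relative growth inhibition, referenced to vehicle, was determined in a yeast strain with a defined alteration affecting DNA damage repair or cell cycle control after compound exposure.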

[14] = NCI Yeast Anticancer Drug Screen. Data for the mlh1 rad18 strain (AID 175); conditions: S. cerevisiae mlh1 rad18 strain growth inhibition, hits give high values
Summary of the method: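 In this whole-cell yeast screen, a strain with altered DNA damage repair is challenged with compound, and its growth is measured against matched vehicle-treated controls.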

[15] = NCI Yeast Anticancer Drug Screen. Data for the rad18 strain (AID 177); conditions: S. cerevisiae rad18 mutant growth inhibition, hits give high values
Summary of the method: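 Screen uses a yeast strain with a defined lesion in DNA damage repair; compound effect is read as loss of growth compared to untreated vehicle cultures.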

[16] = NCI Yeast Anticancer Drug Screen. Data for the mgt1 strain (AID 153); conditions: S. cerevisiae mgt1 mutant growth inhibition, hits give high values
Summary of the method: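 After exposure of the mgt1 yeast mutant to compound, growth was measured and reported as inhibition compared with vehicle controls.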

[17] = at 5.0 µM (retest, dose inferred, filed as 0.5)
[18] = at 50.0 µM (retest, dose inferred, filed as 5.0)

Measured: growth inhibition

c1ccc(-c2nc3cccnc3s2)cc1
inactive: [1]; at 1.2 µM 1% | [1]; at 3.7 µM 1% | [1]; at 11.0 µM 6% | [1]; at 33.0 µM 14% | [1]; at 100.0 µM 16% | [2]; at 1.2 µM -2% | [2]; at 3.7 µM -4% | [2]; at 11.0 µM -2% | [2]; at 33.0 µM -2% | [2]; at 100.0 µM 0% | [3]; at 1.2 µM 3% | [3]; at 3.7 µM 7% | [3]; at 11.0 µM 8% | [3]; at 33.0 µM 19% | [3]; at 100.0 µM 24% | [4]; at 1.2 µM 2% | [4]; at 3.7 µM 9% | [4]; [17] 5% | [4]; at 11.0 µM 5% | [4]; at 33.0 µM 9% | [4]; [18] 56% | [4]; at 100.0 µM 33% | [5]; at 1.2 µM -2% | [5]; at 3.7 µM -1% | [5]; [17] 5% | [5]; at 11.0 µM -3% | [5]; at 33.0 µM -12% | [5]; [18] 20% | [5]; at 50.0 µM 9.5% | [5]; at 100.0 µM 20% | [6]; at 1.2 µM -3% | [6]; at 3.7 µM 0% | [6]; at 11.0 µM -2% | [6]; at 33.0 µM 1% | [6]; at 100.0 µM 5% | [7]; [17] -5% | [7]; [18] 18% | [7]; at 50.0 µM 13.6% | [8]; at 1.2 µM 0% | [8]; at 3.7 µM -1% | [8]; at 11.0 µM 0% | [8]; at 33.0 µM -5% | [8]; at 100.0 µM 3% | [9]; [17] -25% | [9]; [18] -19% | [9]; at 50.0 µM 5.55% | [10]; at 1.2 µM -4% | [10]; at 3.7 µM 0% | [10]; [17] 25% | [10]; at 11.0 µM 10% | [10]; at 33.0 µM 10% | [10]; [18] 43% | [10]; at 50.0 µM -2.7% | [10]; at 100.0 µM 14% | [11]; at 1.2 µM -2% | [11]; at 3.7 µM -3% | [11]; at 11.0 µM -3% | [11]; at 33.0 µM -5% | [11]; at 100.0 µM 0% | [12]; at 1.2 µM 2% | [12]; at 3.7 µM 13% | [12]; at 11.0 µM 2% | [12]; at 33.0 µM -2% | [12]; at 100.0 µM 15% | [13]; at 1.2 µM -2% | [13]; at 3.7 µM -3% | [13]; at 11.0 µM -2% | [13]; at 33.0 µM -3% | [13]; at 100.0 µM -9% | [14]; [17] -8% | [14]; [18] 1% | [14]; at 50.0 µM -4.1% | [15]; at 1.2 µM 3% | [15]; at 3.7 µM 2% | [15]; at 11.0 µM -1% | [15]; at 33.0 µM -6% | [15]; at 100.0 µM -15%
active: [4]; at 50.0 µM 73.5%

C=C1CC(Cn2cc(Br)c(=O)[nH]c2=O)(c2ccc(-c3ccccc3)cc2)OC1=O (stereo unspecified)
active: [1]; at 100.0 µM 93% | [2]; at 100.0 µM 83% | [16]; at 100.0 µM 94% | [4]; [18] 98% | [4]; at 50.0 µM 98.3% | [4]; at 100.0 µM 92% | [5]; [18] 98% | [5]; at 50.0 µM 98.4% | [5]; at 100.0 µM 93% | [7]; [18] 87% | [7]; at 50.0 µM 97.3% | [8]; at 100.0 µM 96% | [9]; [18] 99% | [9]; at 50.0 µM 97.8% | [10]; [18] 99% | [10]; at 50.0 µM 98.2% | [10]; at 100.0 µM 92% | [11]; at 100.0 µM 92% | [13]; at 100.0 µM 93% | [14]; [18] 99% | [14]; at 50.0 µM 97.2% | [15]; at 100.0 µM 95%
inactive: [1]; at 1.2 µM 2% | [1]; at 3.7 µM 13% | [1]; at 11.0 µM 21% | [1]; at 33.0 µM 41% | [2]; at 1.2 µM 1% | [2]; at 3.7 µM 6% | [2]; at 11.0 µM 15% | [2]; at 33.0 µM 26% | [3]; at 1.2 µM -4% | [3]; at 3.7 µM -5% | [3]; at 11.0 µM 3% | [3]; at 33.0 µM 9% | [3]; at 100.0 µM 16% | [16]; at 1.2 µM 0% | [16]; at 3.7 µM 9% | [16]; at 11.0 µM 29% | [16]; at 33.0 µM 55% | [4]; at 1.2 µM 3% | [4]; at 3.7 µM 7% | [4]; [17] 8% | [4]; at 11.0 µM 17% | [4]; at 33.0 µM 36% | [5]; at 1.2 µM 5% | [5]; at 3.7 µM 15% | [5]; [17] 21% | [5]; at 11.0 µM 40% | [5]; at 33.0 µM 57% | [7]; [17] 30% | [8]; at 1.2 µM -2% | [8]; at 3.7 µM -5% | [8]; at 11.0 µM 10% | [8]; at 33.0 µM 21% | [9]; [17] 23% | [10]; at 1.2 µM -1% | [10]; at 3.7 µM 1% | [10]; [17] 10% | [10]; at 11.0 µM 25% | [10]; at 33.0 µM 53% | [11]; at 1.2 µM 2% | [11]; at 3.7 µM 10% | [11]; at 11.0 µM 16% | [11]; at 33.0 µM 29% | [13]; at 1.2 µM 8% | [13]; at 3.7 µM 26% | [13]; at 11.0 µM 37% | [13]; at 33.0 µM 57% | [14]; [17] 68% | [15]; at 1.2 µM 4% | [15]; at 3.7 µM 10% | [15]; at 11.0 µM 10% | [15]; at 33.0 µM 43%

O=C1c2ccccc2C(=O)c2c(NC3CCCCC3)ccc(Nc3ccc(S(=O)(=O)O)cc3)c21
active: [3]; at 33.0 µM 80% | [16]; at 33.0 µM 81% | [4]; at 50.0 µM 79.2% | [5]; at 50.0 µM 77% | [7]; [18] 85% | [7]; at 50.0 µM 77.2% | [10]; at 50.0 µM 70.3% | [11]; at 33.0 µM 80%
inactive: [1]; at 1.2 µM -5% | [1]; at 3.7 µM -5% | [1]; at 11.0 µM -5% | [1]; at 33.0 µM 37% | [1]; at 100.0 µM 49% | [2]; at 1.2 µM -1% | [2]; at 3.7 µM -5% | [2]; at 11.0 µM -7% | [2]; at 33.0 µM 10% | [2]; at 100.0 µM 33% | [3]; at 1.2 µM -2% | [3]; at 3.7 µM 5% | [3]; at 11.0 µM 56% | [3]; at 100.0 µM 63% | [16]; at 1.2 µM -2% | [16]; at 3.7 µM -1% | [16]; at 11.0 µM -2% | [16]; at 100.0 µM 68% | [4]; at 1.2 µM 0% | [4]; at 3.7 µM -2% | [4]; [17] 8% | [4]; at 11.0 µM 9% | [4]; at 33.0 µM 27% | [4]; [18] 62% | [4]; at 100.0 µM 44% | [5]; at 1.2 µM 1% | [5]; at 3.7 µM -5% | [5]; [17] -14% | [5]; at 11.0 µM -5% | [5]; at 33.0 µM 14% | [5]; [18] 59% | [5]; at 100.0 µM 48% | [7]; [17] -13% | [8]; at 1.2 µM -5% | [8]; at 3.7 µM 4% | [8]; at 11.0 µM -5% | [8]; at 33.0 µM 1% | [8]; at 100.0 µM 18% | [9]; [17] -13% | [9]; [18] -4% | [9]; at 50.0 µM 59% | [10]; at 1.2 µM -2% | [10]; at 3.7 µM -4% | [10]; [17] 6% | [10]; at 11.0 µM 5% | [10]; at 33.0 µM 36% | [10]; [18] 46% | [10]; at 100.0 µM 30% | [11]; at 1.2 µM -3% | [11]; at 3.7 µM -4% | [11]; at 11.0 µM 5% | [11]; at 100.0 µM 62%
